Molecules are shown by their SMILES. Where “and” joins values, the source holds several entries; their conditions need not be identical. Identical values can stand only once. Inconclusive results are not listed. Calls of active or inactive are those of the source. The call rests on the fitted dose curve; in most records, active means well fitted inhibition curve with a large enough effect in the repeat runs; inconclusive means weak or mixed curves; inactive means no such curve, though single readings can be large or run the other way.
Potency means the concentration at half of the fitted maximal effect.

Cytochrome P450 2C9 (Homo sapiens), sequence (P11712 whole entry, looked up): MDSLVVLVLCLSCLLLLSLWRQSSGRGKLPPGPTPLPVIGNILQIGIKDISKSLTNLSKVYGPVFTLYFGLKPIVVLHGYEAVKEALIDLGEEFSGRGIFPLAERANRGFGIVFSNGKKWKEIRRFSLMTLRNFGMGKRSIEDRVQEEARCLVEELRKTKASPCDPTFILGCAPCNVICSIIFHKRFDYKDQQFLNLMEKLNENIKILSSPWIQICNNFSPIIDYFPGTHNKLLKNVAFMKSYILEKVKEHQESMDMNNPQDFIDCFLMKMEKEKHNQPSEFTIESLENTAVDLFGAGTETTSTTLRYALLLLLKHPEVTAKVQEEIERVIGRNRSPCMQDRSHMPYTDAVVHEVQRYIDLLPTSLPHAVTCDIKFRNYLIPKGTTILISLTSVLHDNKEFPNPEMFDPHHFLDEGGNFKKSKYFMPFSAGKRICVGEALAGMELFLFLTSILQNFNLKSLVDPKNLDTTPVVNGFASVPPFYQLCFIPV

This experiment concerns the target Cytochrome P450 2C9 (Homo sapiens) (UniProt P11712). As to the kind of experiment: Cytochrome P450 Family 2 Subfamily C Member 9 (CYP2C9) small molecule antagonists: luciferase reporter qHTS assay (AID 1671198). Further: nearly all actives have a fitted effect of over 50% in size. The following applies: P450-Glo CYP2C9 enzyme assay, luciferin luminescence; series mostly up to 53 µM. The source says: U.S. Tox21 Program National Center for Advancing Translational Sciences [NCATS] U.S. Environmental Protection Agency [EPA] National Institutes of Environmental Health Sciences [NIEHS] National Toxicology Program [NTP] U.S. Food and Drug Administration [FDA] Tox21 Assay Overview: Cytochrome P450 (CYP) enzymes are membrane-bound hemeproteins that play a key role in metabolism of drugs and xenobiotics. Evaluation of the effect of chemicals on CYP isozymes is useful to minimize the adverse drug reactions and toxicities in drug development process. Tox21 chemicals were tested for their effect on CYP enzyme activities by using P450-Glo (TM) screening systems (Promega Corporation, Madison, WI). These systems provide a luminescent method containing proluciferin substrates and are converted to luciferin products by CYP isozymes. The luciferin products formed are detected with a luciferin detection reagent, and the amount of light produced is proportional to CYP activity. P450-Glo (TM) CYP2C9 screening system (Catalog. No. V9790) was used to detect the compounds that interfere in CYP2C9 activity.
Tox21 Assay Protocol Summary: Two ul of enzyme-substrate mix was dispensed into medium binding white/solid 1536-well plates (Greiner Bio-One North America Inc., Monroe, NC) using a BioRaptr Flying Reagent Dispenser (FRD, Beckman Coulter, Brea, CA). […] The assay plates were incubated at room temperature for 10 min. Then 2 ul of NADPH regeneration solution was added to each well of the assay plates using an FRD and incubated at 37C for 1 h. The reaction was stopped by adding 4 ul of detection reagent using an FRD and after 20 min incubation at room temperature the luminescence signal was measured using a ViewLux plate reader (Perkin Elmer, Shelton, CT). Data were expressed as relative luminescence units.
In general terms: Reporter assays use an easily measured gene product as a stand-in for the process of interest.
For the compound `Clc1ccc2n[nH]nc2c1`, the Potency entry was “inactive”. `NNc1nc(-c2ccc(N)cc2)cs1`: the Potency is 31.7 µM (active). Then `Cc1cc(O)c2ccccc2c1O`, with 12.3 µM (active); and `NNC(=O)c1cccc(C(=O)NN)c1`, with 35.6 µM (active); and `CN(C)CCCOC1(Cc2ccccc2)CCCCCC1`, with “inactive”. Then `O=Cc1cc(O)ccc1Br`, with 45.4 µM (active); and `CCCCCCCCCCCCc1ccc(O)cc1`, with 6.33 µM (active); and `CCc1cc(Cc2cc(CC)cc(C(C)(C)C)c2O)c(O)c(C(C)(C)C)c1`, with 3.17 µM (active).

For the compound `O=C(O)c1ccc(Cl)c(Cl)c1`, the Potency result is “inactive”. Then `Cc1cc(CCN2CCN(c3nsc4ccccc34)CC2)cc2c1NC(=O)CC2(C)C`, with 39.9 µM (active); and `CC1=C(/C=C/C(C)=C/C=C/C(C)=C/C=O)C(C)(C)CCC1`, with 44.6 µM (active). Then `Fc1ccc(C(c2ccc(F)cc2)N2CCN(C/C=C/c3ccccc3)CC2)cc1`, with 15.5 µM (active); and `CCCCN(CCCC)C(=O)N(CCCC)CCCC`, with “inactive”; and `O=C1CCCc2c1cc1ccc3cccc4ccc2c1c34`, with 5.71 µM (active). Then `O=C(Oc1ccccc1)c1ccccc1C(=O)Oc1ccccc1`, with 12.6 µM (active); and `Cc1onc(-c2c(Cl)cccc2Cl)c1C(=O)N[C@@H]1C(=O)N2[C@@H]1SC(C)(C)[C@@H]2C(=O)O`, with 13.8 µM (active). Regarding `CCCC/C=C/CCCCO`, the Potency is 71 µM (active). Then `CCCCCCCCOC(=O)c1ccc(O)cc1`, with 31.6 µM (active) and 35.6 µM (active). Consider `Cc1cccc(N(C)C(=S)Oc2ccc3c(c2)C2CCC3C2)c1` (stereo not given), for which the Potency was 15.5 µM (active).

As for `Clc1ccccc1C(c1ccccc1)(c1ccccc1)n1ccnc1`, the Potency was 1.12 µM (active) and 1.1 µM (active). Then `Cc1cccc2c1cc1ccc3cccc4ccc2c1c34`, with “inactive”; and `CCCCCCCCCCn1cc[n+](CCCCCCCCCC)c1C`, with 40 µM (active). With `C=CC(=O)OCCn1c(=O)n(CCOC(=O)C=C)c(=O)n(CCOC(=O)C=C)c1=O`, the Potency is 35.6 µM (active). With `CC(C)OC(=O)c1cc2c(OCC(O)CNC(C)(C)C)cccc2[nH]1` (stereo not given), the Potency result is “inactive”. Turning to `CCCCCCCC(=O)[O-].CCCCCCCC(=O)[O-].[Zn+2]`, the Potency result was “inactive”.

`N=C1N=C(N)c2ccccc21`: the Potency result was “inactive”. In the case of `CC(C)(C)CC(C)(C)c1ccc(O)c(Cc2ccc(Cl)cc2Cl)c1`, the Potency is 5.49 µM (active). Consider `CCCCc1oc2ccc(NS(C)(=O)=O)cc2c1C(=O)c1ccc(OCCCN(CCCC)CCCC)cc1`, for which the Potency is 34.7 µM (active). Then `O=S1(=O)CC(Cl)(Cl)C(Cl)(Cl)C1`, with 22.4 µM (active); and `CSc1ccc(C(=O)c2[nH]c(=O)[nH]c2C)cc1`, with “inactive”. Then `CCC1OCC(COc2ccc(Oc3ccccc3)cc2)O1` (stereo not given), with 28.3 µM (active); and `CCCCCCCCS(=O)C(C)Cc1ccc2c(c1)OCO2` (stereo not given), with 1.62 µM (active); and `Cc1cccc(S(=O)(=O)O)c1C`, with “inactive”. Then `Clc1ccc(C(Cn2ccnc2)OCc2ccc(Sc3ccccc3)cc2)c(Cl)c1` (stereo not given), with 2.75 µM (active); and `NC(=O)N1C(=O)C(C(=O)c2cc(Cl)cs2)c2cc(F)c(Cl)cc21` (stereo not given), with 6.33 µM (active). As to `CCCCCCCCCCCCCCCS(=O)(=O)Oc1ccccc1`, the Potency is 1.23 µM (active). Then `CNC(=O)c1ccccc1`, with “inactive”; and `CCOC(=O)O[C@]1(C(=O)OCCl)CC[C@H]2[C@@H]3CCC4=CC(=O)C=C[C@]4(C)[C@H]3[C@@H](O)C[C@@]21C`, with “inactive”. Then `CCCCCCCCCCCC[N+](C)(C)CCCCCCCCCCCC`, with 22.4 µM (active); and `CCCCCOc1ccccc1/C(=C\SC)n1ccnc1`, with 5.49 µM (active).

The record behind these values is PubChem BioAssay (Tox21).
